UHRF1 MBD2 ctr – UHRF1 methylated DNA binding inhibitors, primary screen, counter-screen for MBD2 inhibitor project, biochemical, TR-FRET, human UHRF1, single concentration; E3 ubiquitin-protein ligase UHRF1 (Homo sapiens), Q96T88; UHRF1 binding to methylated oligo; inhibition, % at 4.4 µM; 0.75% of 370,000 active; AID 687016, 2013; in the data active = inhibition above about 21%;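 note: UHRF1 SRA domain binding a hemimethylated CpG hairpin DNA probe; 0% = median of test compound wells and 100% = reference inhibitor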
KLK7 zymogen act – proKLK7 zymogen activators, primary screen, biochemical, fluorescence intensity; purified proKLK7, EDANS-DABCYL substrate fluorescence; 100% is mature enzyme control, 0% vehicle; 0.9% of 370,000 active; activation, % at 7 µM; AID 652039, 2013;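 active = activation above the mean of all tested compounds plus 3 SD, computed per campaign excluding outliers beyond control limits, cut at about 13% in these data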
Neddyl block – inhibitors of cullin neddylation, primary screen, biochemical, TR-FRET, uHTS, NAE and Ubc12; NEDD8-conjugating enzyme Ubc12 (Homo sapiens) + NEDD8-activating enzyme E1 regulatory …; calls only at 25 µM; 0.58% of 360,000 active; AID 651699, 2012; in the data active = inhibition above about 36%
MBD2 inh – inhibitors of MBD2 binding to methylated DNA, primary screen, biochemical, TR-FRET, DNA-binding domain, human. Methyl-CpG-binding domain protein 2 (Homo sapiens), Q9UBB5. MBD2 binding to methylated oligonucleotide. inhibition, % at 4.4 µM. 0.31% of 370,000 active. AID 686964, 2013; in the data active = inhibition above about 13%
LEDGF integ inh – blockers of LEDGF/p75-dependent integrase strand transfer – biochemical, TR-FRET, high throughput, primary screen | HIV-1 integrase (with human LEDGF/p75) | inhibition, % at 3.7 µM | TR-FRET IN-LEDGF/p75 DNA integration, Eu/Cy5 | 0.64% of 370,000 active;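 active = inhibition above the screen-wide mean plus 3 SD, cut at about 13% in these data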;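 note: signal is the Cy5 over europium emission ratio at 671 and 618 nm; 0% = plate median of compound wells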
Rin1 Abl inh – inhibitors of Rin1-Abl protein binding, primary screen, biochemical, TR-FRET; AID 588664, 2011; Tyrosine-protein kinase ABL1 (Homo sapiens) + Ras and Rab interactor 1 (Homo sapiens), …; inhibition, % at 7.35 µM; 0.4% of 360,000 active; in the data active = inhibition above about 5%, passing the limit was not always enough
KLK7 act conf – proKLK7 zymogen activators, confirmation, biochemical, fluorescence intensity, triplicate. shares compounds with KLK7 zymogen act. purified proKLK7, EDANS-DABCYL substrate fluorescence; scaled: vehicle 0, mature enzyme 100. activation, % at 7 µM. 68% of 3,200 active. AID 686949, 2013;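 active = activation, as change over the incubation, above the mean of all tested compounds plus 3 SD, cut at about 13% in these data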
EDANS interfere – EDANS-DABCYL substrate optical interference, artefact control for kallikrein-7 zymogen activator project, biochemical, fluorescence intensity, high throughput; shares compounds with KLK7 zymogen act; no enzyme, 4 h; solvent 0%, active enzyme control 100%; activation, % at 7 µM; 80% of 3,200 active;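 active = activation above the all-compound mean plus 3 SD, ignoring values outside control-based bounds, cut at about 4.8% in these data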;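 note: value is the 4 h activation minus the activation read at time zero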
IN multimer act – HIV-1 IN multimer formation enhancers, counter-screen for LEDGF/p75 integration inhibitor project, biochemical, TR-FRET; shares compounds with LEDGF integ inh; TR-FRET HIV-1 integrase multimerization; activation, % at 7.7 µM; 17% of 2,000 active; AID 1053131, 2014; in the data active = activation above about 8.9%
TR-FRET interf – TR-FRET optical interference artefacts, confirmation, artefact control for LEDGF/p75-dependent integration inhibitor project, biochemical, HIV-1 IN multimerization; inhibition, % at 7.7 µM; 2,000 tested, under 10 active; shares compounds with LEDGF integ inh; TR-FRET optical interference counterscreen;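 active = inhibition above the mean over all tested compounds plus 3 SD, which no compound reached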;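 note: 0% = integrase with antibodies and DMSO and 100% = antibodies without integrase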
IN-LEDGF confirm – inhibitors of HIV-1 IN-LEDGF/p75 DNA integration, confirmation, biochemical, TR-FRET | TR-FRET LEDGF/p75-dependent HIV-1 integration | shares compounds with LEDGF integ inh | inhibition, % at 3.7 µM | AID 1053136, 2014 | 36% of 2,000 active; in the data active = inhibition above about 14%
* = called active by the depositor; i = inactive; x = no result shown. Compounds with a hit are over-represented: about 3.1% of the library has one in this group of screens.

SMILES | UHRF1 MBD2 ctr | KLK7 zymogen act | Neddyl block | MBD2 inh | LEDGF integ inh | Rin1 Abl inh | KLK7 act conf | EDANS interfere | IN multimer act | TR-FRET interf | IN-LEDGF confirm
COC(=O)CSc1nnc(CNS(=O)(=O)c2ccc(Cl)cc2)n1C | 0 | 1 | i | 3 | -1 | 0 | x | x | x | x | x
Cn1c(=O)c2ncn(CC(=O)NCCOc3ccccc3)c2n(C)c1=O | 0 | -1 | i | -3 | -1 | 1 | x | x | x | x | x
CCOC(=O)c1c2ccc(OCC(=O)NN)cc2n2ccccc12 | 11 | 49* | x | 1 | 23* | 0 | -27 | -33 | 3 | -14 | 6
COCCN(CCOC)Cc1c(O)ccc2c1O/C(=C\c1ccco1)C2=O | 25* | 19* | i | 2 | 41* | 3 | 23* | 27* | 24* | -84 | 22*
COc1ccc(/C=C2\CCc3c2nc2ccccc2c3C(=O)O)cc1OC | 1 | 16* | i | -7 | 15* | -19 | 55* | 65* | -1 | 6 | 22*
OC(c1ccccc1)(c1ccccc1)C1CCN(CCCNc2ccc(C(F)(F)F)cc2)CC1 | 4 | 1 | x | -5 | 6 | x | x | x | x | x | x
COC(=O)Cc1c(C)c2ccc(OC(=O)c3ccccc3)cc2oc1=O | 0 | 422* | x | 2 | -4 | 1 | 632* | 512* | x | x | x
COc1ccc(OC)c(C2C(C#N)=C(N)Oc3c2c(C)nn3-c2cccc(Cl)c2)c1 (configuration not stated) | 15 | 19* | i | 7 | 17* | 4 | 35* | 33* | 0 | 0 | -6
CCOC(=O)[C@]12CCCC=C1N(CCCOC)C(=O)[C@@H]2CC(=O)NCc1ccc(OC)c(OC)c1 | 2 | 0 | x | -1 | -2 | x | x | x | x | x | x
CC(C)(C)N(Cc1ccccc1)C(=O)COC(=O)c1ccccc1SCC(=O)N1CCCC1 | 0 | 0 | i | -3 | 4 | 4 | x | x | x | x | x

Bioassay records as filed in PubChem.
